Data taken from PubChem BioAssay AID1159580 (chemical genetic matrix, 2015).
The whole screen tested about 5,500 compounds, of which about 2,000 (36%) were called active. About 18% were inconclusive and are not listed. Rule as the data show it: active = normalized growth mostly below about 0.91 (no sharp cut-off); inconclusive = no clear call, values can overlap the other calls; inactive = mostly above about 0.92. Some of the results follow.

Test: chemical genetic growth profiling, strain panel (AID 1159580);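 also: tested at 20 µM; growth read once vehicle control cultures reached saturation at 30 °C; 1 = growth at the plate median or of vehicle wells; lower values mean less growth of the strain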
Conditions: S. cerevisiae deletion strains, growth OD

Measured: normalized growth

COC(=O)Nc1nc2ccc(C(=O)c3cccs3)cc2[nH]1
inactive: locus YAL013W, strain DEP1, stronger effect = lower value 1.03 | locus YCL061C, strain MRC1 (second series), stronger effect = lower value 1.01 | locus YDR150W, strain NUM1, stronger effect = lower value 0.994 | locus YDR363W, strain ESC2, stronger effect = lower value 1.03 | locus YER002W, strain NOP16, stronger effect = lower value 1.01 | locus YGR229C, strain SMI1, stronger effect = lower value 1.03 | locus YJR075W, strain HOC1, stronger effect = lower value 1.04 | locus YMR307W, strain GAS1, stronger effect = lower value 1.01
active: locus YAL040C, strain CLN3, stronger effect = lower value 0.635 | locus YNL128W, strain TEP1, stronger effect = lower value 0.73 | locus YNL153C, strain GIM3, stronger effect = lower value 0.124 | locus YNL175C, strain NOP13, stronger effect = lower value 0.715 | locus YNL197C, strain WHI3, stronger effect = lower value 0.429 | locus YNL224C, strain SQS1, stronger effect = lower value 0.605 | locus YOR083W, strain WHI5 (second series), stronger effect = lower value 0.442
